# From PubChem BioAssay (NCI)
# Compounds without any hit were thinned out: in the full panel of roughly 79,000, 15% have a hit. Unmarked numbers belong to inactive results. Activity calls are given as the source filed them. Rule as the data show it: active = growth inhibition above about 70%; inactive = the rest.
# Legend:
# [1] = NCI Yeast Anticancer Drug Screen. Data for the rad50 strain (AID 155);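 also: 0% = growth of vehicle-only cultures of the same strain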; conditions: S. cerevisiae rad50 strain growth inhibition; at 50.0 µM; hits give high values
# Procedure, shortened: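 DNA repair mutant yeast, compound exposure, growth read-out; inhibition is taken relative to vehicle.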
# [2] = NCI Yeast Anticancer Drug Screen. Data for the mec2-1 strain (AID 157); conditions: S. cerevisiae mec2-1 strain, at 50.0 µM, hits give high values
# Procedure, shortened: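 Compounds were applied to mec2-1 yeast cells. Their growth was then compared with that of vehicle-treated cultures to give growth inhibition.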
# [3] = NCI Yeast Anticancer Drug Screen. Data for the sgs1 mgt1 strain (AID 161);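 also: 0% = growth of cultures given vehicle only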; conditions: S. cerevisiae sgs1 mgt1 strain, at 50.0 µM, hits give high values
# Procedure, shortened: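 Growth of a repair-deficient yeast mutant was monitored after compound treatment and expressed as inhibition relative to vehicle-treated cultures.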
# [4] = NCI Yeast Anticancer Drug Screen. Data for the cln2 rad14 strain (AID 165);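 also: 0% = growth equal to vehicle treated cultures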; conditions: S. cerevisiae cln2 rad14 strain, at 50.0 µM, hits give high values
# Procedure, shortened: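 Strain: cln2 rad14 yeast, altered in cell cycle control and DNA damage repair. Read-out: growth inhibition vs vehicle.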
# [5] = NCI Yeast Anticancer Drug Screen. Data for the bub3 strain (AID 167); conditions: S. cerevisiae bub3 mutant strain, at 50.0 µM, hits give high values
# Procedure, shortened: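 In this screen, a yeast mutant lacking normal mitotic checkpoint function is challenged with compound. Relative growth versus vehicle gives the inhibition value.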
# [6] = NCI Yeast Anticancer Drug Screen. Data for the mlh1 rad18 strain (AID 175); conditions: S. cerevisiae mlh1 rad18 strain growth inhibition; at 50.0 µM; hits give high values
# Procedure, shortened: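 A repair-deficient yeast strain is exposed to test compound, and growth is scored relative to vehicle-treated controls.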
SMILES,growth inhibition [1],growth inhibition [2],growth inhibition [3],growth inhibition [4],growth inhibition [5],growth inhibition [6]
CC(C)c1cccc(C(C)C)c1O,22.2%,26%,-21.9%,3.5%,10.9%,12.9%
Cc1cc(S(=O)(=O)F)ccc1NC(=O)/C=C/c1ccc([N+](=O)[O-])cc1,8.95%,4%,0.75%,0.55%,21.4%,-8.15%
CNC(=O)O/N=C(\SC)C(=O)N(C)C,-39.9%,-27.2%,-5.05%,-31.2%,-3.1%,-1.05%
C=CCNC(=S)/N=C/c1c(O)[nH]c(=O)[nH]c1=O,-64.8%,-50.4%,-44.9%,-47%,-15.8%,-44.1%
CCOC(C(=O)O)(c1ccccc1)c1ccccc1,-0.55%,22.2%,18.5%,-10.1%,19.5%,22.8%
CC(C)C1(Cc2ccccc2)C(=O)NC(=S)NC1=O,-2.05%,-0.8%,9.3%,-2.85%,-14.2%,-2.7%
C=CCC1(C(=C)C)C(=O)NC(=O)NC1=O,6.05%,6.05%,1.4%,2.75%,-13.8%,-11.3%
CN1CCC2(CC1)C(C#N)C(=O)NC(=O)C2C#N (stereo unspecified),19.8%,3%,11.7%,22.9%,9.05%,7.75%
Clc1cccc2nncc(N3CC3)c12,2%,23.6%,-17.2%,-6.2%,-9.05%,9.25%
CC(=O)[C-](Br)C(C)=O.CC(=O)[C-](Br)C(C)=O.CC(=O)[C-](Br)C(C)=O.[Ru+3],1.05%,1%,-15.9%,-15.1%,17.8%,14.5%
CC1(C)N=C(N)N=C(N)N1c1ccc(CCCCCCc2ccc(S(=O)(=O)F)cc2)cc1,99.5% (active),99% (active),99.5% (active),99% (active),99% (active),99.4% (active)
Nc1ccc([As](=O)(O)O)cc1,27.8%,19.8%,14.9%,11.8%,7.9%,21.3%
Cc1ccc(NC(=O)N(C)N=O)cc1,-3.5%,5.5%,-4.3%,-11.3%,-6.05%,-4.45%
O=C1NC(=O)C2(c3ccccc3)CCN1C2=O (stereo unspecified),1.35%,4.6%,1.8%,-7%,-12.2%,10%
COC(=O)C1(F)C(=O)NC(=O)NC1O (stereo unspecified),-4.6%,-2.75%,3.5%,14.7%,0.85%,2.25%
CN1CCN[C@@H]2CCCC[C@@H]21,11.2%,-5%,-10.2%,-7.8%,5.65%,-11.6%
C/C=C/C(=O)[O-].C/C=C/C(=O)[O-].N.N.N.N.[Co+3].[O-][Cl+3]([O-])([O-])[O-],0.2%,-2.7%,-7.2%,25.1%,7.3%,-3.5%
O=S(=O)(O)O.[In],22.2%,41.6%,39.1%,10.1%,26.5%,15.1%
CCN=C=NCCCN(C)C,-18.8%,-8.8%,-23.1%,0.25%,-41.2%,-6.35%
Cc1cc(S(=O)(=O)F)ccc1NC(=O)NCc1ccc(N2C(N)=NC(N)=NC2(C)C)cc1,-6.25%,-18%,-3.95%,-37.7%,-9.4%,-8.3%
CC(/C=C/C1OC(=O)C=CC1C)=C\C(C)C/C=C/C(C)=C/C(CO)C(=O)C(C)C(O)C(C)C/C(C)=C/C(=O)O (stereo unspecified),73.1% (active),62.2%,81.9% (active),62.6%,77.6% (active),87.4% (active)

SMILES,growth inhibition [1],growth inhibition [2],growth inhibition [3],growth inhibition [4],growth inhibition [5],growth inhibition [6]
Cc1cccc(C#N)c1,3.55%,-26.1%,1.2%,-1.4%,-7%,-0.05%
O=C(Nc1ccc(N(CCCl)CCCl)cc1)c1ccc([N+](=O)[O-])cc1,20.1%,0.75%,3%,-23.6%,-1.05%,-2.6%
CC(=O)OC1CCC2(CO)C(CCC3C4CCC(=O)C4(C)CCC32)C1 (stereo unspecified),14.1%,-4.25%,0.3%,11.9%,5.3%,21.8%
CCOC(=O)c1ccccc1C(=O)OCC,6.25%,-2.65%,-9.6%,6.1%,-0.05%,10.9%
CC(=O)OCC1OC([Se-])C(OC(C)=O)C(OC(C)=O)C1OC(C)=O.N#CCC[PH+](CCC#N)CCC#N.[Au+] (stereo unspecified),7.35%,6.75%,-4.55%,-15.8%,1.75%,10.1%
CC1OCN2CCCCC12 (stereo unspecified),-25.9%,-12.7%,-33.4%,-7.85%,-25.1%,-27.1%
Clc1ccc(-c2csc3cccc[n+]23)cc1,7.5%,4.35%,19.4%,24.1%,22.8%,19.3%
CCCCCCCC(=O)[O-].N.N.N.N.N.[Co+3].[O-][Cl+3]([O-])([O-])[O-],-16.1%,20.2%,-46.8%,9.1%,-10.7%,-13.3%
O=C(NCCN1CCOCC1)c1cc(N(CCCl)CCCl)c([N+](=O)[O-])cc1[N+](=O)[O-],15.8%,7.45%,16.6%,23.6%,33.1%,27.9%
Cn1c[n+](C)nn1,-2.75%,-12.8%,-1.3%,-29.1%,-3.25%,-18.2%
[C-]#[O+].[C-]#[O+].[C-]#[O+].[Mo].c1ccc(P(CC[PH+](CC[PH+](CC[PH+](c2ccccc2)c2ccccc2)c2ccccc2)c2ccccc2)c2ccccc2)cc1 (stereo unspecified),30.8%,27.5%,43.4%,37.7%,32.5%,44.1%
c1ccc([As](c2ccccc2)c2ccccc2)cc1,0.75%,-0.95%,-7.9%,-3.3%,-3.95%,5.05%
BrCC[N+]12CC[N+](CCBr)(CC1)C2 (tested in a mixture with another compound),63.1%,49.5%,81.6% (active),61.5%,78.1% (active),42.4%
CCC(=O)OC1(c2ccccc2)CCN(CCC(=O)c2ccccc2)CC1C (stereo unspecified),48.6%,36.6%,47.8%,38.6%,27.1%,37.3%
CCC1(CCO)C(=O)NC(=O)NC1=O,-1.6%,-48.9%,-0.4%,-12.2%,-14.8%,-2.7%
CN1CC[CH2][Sn]([Cl])([Cl])[CH2]CC1,-1.25%,-5.9%,1.15%,1.3%,-17.2%,13%
N.N.N.N.N.N.O=N[O-].[Br-].[Co+3].[Co+3].[OH3+].[OH3+],7.15%,9.25%,-15.4%,15.9%,6.25%,-7.9%
COc1cc2c(cc1OC)C13CCN4CC5CCOC6CC(=O)N2C1C6C5CC43 (stereo unspecified),8.6%,6.35%,21.6%,10.2%,-7.5%,-72.3%
c1ccc2c(C3N4CCCN3CC4)c[nH]c2c1 (stereo unspecified),-0.2%,-15.7%,8.7%,9.3%,-4.2%,6.05%
c1cc[c]([Pb]([S]c2ccccn2)([c]2ccccc2)[c]2ccccc2)cc1,99.2% (active),99.1% (active),99.5% (active),99% (active),99% (active),99.2% (active)
